The panel holds about 83,000 compounds, 20% with a hit somewhere; the sample as a whole holds those more often.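 Note: values are percent growth. 100 is the growth of untreated cells, values between 100 and 0 indicate rising inhibition; between -100 and 0 indicates cell death.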 Unmarked numbers belong to inactive results. Activity calls are given as the source filed them. The calls were made as follows: active = growth percent below 10; inactive = the rest.
How the values were obtained:
Experiment in all cases: NCI-60 one-dose screen, 48 h (100 = growth as untreated, 0 = no growth, -100 = all killed)
Details in all cases: 10 µM unless noted
T-47D breast = test system: T-47D breast
MDA-MB-435 melanoma = test system: MDA-MB-435 melanoma
SW-620 colon = test system: SW-620 colon
HCT-116 colon = test system: HCT-116 colon
HCC-2998 colon = test system: HCC-2998 colon
KM12 colon = test system: KM12 colon
MCF7 breast = test system: MCF7 breast
BT-549 breast = test system: BT-549 breast

CCN(CC)Cc1cc(Nc2ccnc3ccc(OC)cc23)ccc1O
growth (T-47D breast): -43.9% (active)
growth (MDA-MB-435 melanoma): 47.6%
growth (SW-620 colon): 27.5%
growth (HCT-116 colon): 16.2%
growth (HCC-2998 colon): 32.8%
growth (KM12 colon): 42.2%

COc1ccc2c(c1)sc1nc(-c3ccccc3)c(-c3cccc4ccccc34)n12
growth (T-47D breast): 60.5%
growth (MDA-MB-435 melanoma): -49.4% (active)
growth (SW-620 colon): 27.8%
growth (MCF7 breast): 27.7%
growth (HCT-116 colon): 18.6%
growth (HCC-2998 colon): -26.8% (active)
growth (KM12 colon): 15.7%

CCOCCNc1ccc(S(=O)(=O)c2ccc(N)cc2)cc1N
growth (T-47D breast): 99.8%
growth (MDA-MB-435 melanoma): 105%
growth (SW-620 colon): 102%
growth (MCF7 breast): 113%
growth (HCT-116 colon): 102%
growth (HCC-2998 colon): 101%
growth (KM12 colon): 99.3%

C=C1C[C@@]2(C)C(CC[C@]3(C)C2CC=C2C4CC(C)(C)C[C@@H](OC(=O)/C(C)=C\C)[C@]4(C(=O)O)CC[C@]23C)C(C)(C)C1=O (some centres undefined)
growth (T-47D breast): -11.3% (active)
growth (MDA-MB-435 melanoma): -12.4% (active)
growth (SW-620 colon): -29.1% (active)
growth (MCF7 breast): 8.17% (active)
growth (HCT-116 colon): -78.5% (active)
growth (HCC-2998 colon): -79.9% (active)
growth (KM12 colon): 3.05% (active)

COc1ccc2nc(C)cc(Sc3nc4ccccc4s3)c2c1
growth (T-47D breast): 32.5%
growth (MDA-MB-435 melanoma): 17.2%
growth (SW-620 colon): 31.3%
growth (MCF7 breast): 15.9%
growth (HCT-116 colon): 24.5%
growth (HCC-2998 colon): 73.8%
growth (KM12 colon): 50.5%

O=C(CC(=O)C(F)(F)C(F)(F)C(F)(F)F)c1cc2ccccc2o1
growth (T-47D breast): 96%
growth (MDA-MB-435 melanoma): 104%
growth (SW-620 colon): 97.6%
growth (MCF7 breast): 103%
growth (HCT-116 colon): 102%
growth (HCC-2998 colon): 113%
growth (KM12 colon): 104%

COc1cc(/C=C\c2cc(/C=C\c3ccc(O)c(OC)c3)n(C(=O)Nc3ccc(C(F)(F)F)cc3)n2)ccc1O
growth (T-47D breast): 47.4%
growth (MDA-MB-435 melanoma): 27.8%
growth (SW-620 colon): 18%
growth (MCF7 breast): 22.9%
growth (HCT-116 colon): -53.7% (active)
growth (HCC-2998 colon): 103%
growth (KM12 colon): 41.4%

Oc1c(C(Nc2cccc3ccccc23)c2ccccc2)ccc2cccnc12 (centres undefined)
growth (T-47D breast): 49.1%
growth (MDA-MB-435 melanoma): 42.3%
growth (SW-620 colon): 37.6%
growth (MCF7 breast): 25.8%
growth (HCT-116 colon): 15.6%
growth (HCC-2998 colon): 27.5%
growth (KM12 colon): 36%

CC(C)N(C(=S)SSC(=S)N(C(C)C)C(C)C)C(C)C
growth (T-47D breast): 86.8%
growth (MDA-MB-435 melanoma): 99.6%
growth (SW-620 colon): 105%
growth (KM12 colon): 108%

C=C[C@H]1CCC/C=C/[C@@H]2C[C@H](O)C[C@H]2[C@H](O)/C=C/C(=O)O1
growth (T-47D breast): -14% (active)
growth (MDA-MB-435 melanoma): 15%
growth (SW-620 colon): -63.8% (active)
growth (MCF7 breast): -50.1% (active)
growth (HCT-116 colon): -76.9% (active)
growth (HCC-2998 colon): -62.4% (active)
growth (KM12 colon): -59.2% (active)

C=C(C)[C@@H]1CC[C@]2(C(=O)NS(=O)(=O)c3ccccc3)CC[C@]3(C)[C@H](CC[C@@H]4[C@@]5(C)CC[C@H](OC(=O)NS(=O)(=O)c6ccccc6)C(C)(C)[C@@H]5CC[C@]43C)[C@@H]12
growth (T-47D breast): 1.6% (active)
growth (MDA-MB-435 melanoma): 12.8%
growth (SW-620 colon): 16.6%
growth (MCF7 breast): 2.66% (active)
growth (HCT-116 colon): -44.1% (active)
growth (HCC-2998 colon): -8.69% (active)
growth (KM12 colon): 4.05% (active)

O=C1CCCN1C(O)CCN(Cc1ccccc1)Cc1ccc(Cl)cc1 (centres undefined)
growth (T-47D breast): 99.6%
growth (MDA-MB-435 melanoma): 103%
growth (SW-620 colon): 100%
growth (MCF7 breast): 94.1%
growth (HCT-116 colon): 96.7%
growth (HCC-2998 colon): 108%
growth (KM12 colon): 105%

COC(=O)C(Br)(C(=O)OC)C(Br)C(Br)C(Br)c1ccccc1 (centres undefined)
growth (BT-549 breast): 108%
growth (MDA-MB-435 melanoma): 47.9%
growth (SW-620 colon): -79% (active)
growth (MCF7 breast): 18.3%
growth (HCT-116 colon): -92.6% (active)
growth (HCC-2998 colon): 98.4%
growth (KM12 colon): 89.9%

COc1ccc(C(=O)O)cc1.[Ag]
growth (T-47D breast): 92.6%
growth (MDA-MB-435 melanoma): 95.3%
growth (SW-620 colon): -61.9% (active)
growth (MCF7 breast): 100%
growth (HCT-116 colon): 94.5%
growth (KM12 colon): 87%

OCCN(CCO)c1ccc2ccccc2c1
growth (T-47D breast): 96.6%
growth (MDA-MB-435 melanoma): 104%
growth (SW-620 colon): 105%
growth (MCF7 breast): 93.3%
growth (HCT-116 colon): 89.3%
growth (HCC-2998 colon): 108%
growth (KM12 colon): 99.9%

NS(=O)(=O)c1ccc(CCn2c(SCC(=O)N/N=C/c3ccccc3O)nc3ccccc3c2=O)cc1
growth (T-47D breast): 49.2%
growth (MDA-MB-435 melanoma): 3.97% (active)
growth (SW-620 colon): 26.1%
growth (MCF7 breast): 21.7%
growth (HCT-116 colon): 16.9%
growth (HCC-2998 colon): 86.8%
growth (KM12 colon): 34%

Cc1c2c(cc3c1[nH]c1ccccc13)C=NCC2
growth (T-47D breast): 73.7%
growth (MDA-MB-435 melanoma): 94.9%
growth (SW-620 colon): 97%
growth (MCF7 breast): 60.8%
growth (HCT-116 colon): 71.1%
growth (HCC-2998 colon): 96.8%
growth (KM12 colon): 87%

CN1C2CCC1/C(=C\c1ccc(Cl)cc1)C(=O)/C2=C/c1ccc(Cl)cc1
growth (T-47D breast): 59.7%
growth (MDA-MB-435 melanoma): 63.9%
growth (SW-620 colon): 57.5%
growth (MCF7 breast): 22.7%
growth (HCT-116 colon): 17.4%
growth (HCC-2998 colon): 112%
growth (KM12 colon): 54.3%

COC(=O)c1ccc2c(c1)nc(-c1ccc(Cl)cc1)n2-c1cc(C(C)(C)C)[nH]n1
growth (T-47D breast): 76.9%
growth (MDA-MB-435 melanoma): -12.3% (active)
growth (SW-620 colon): 49.1%
growth (MCF7 breast): 25.1%
growth (HCT-116 colon): 28.5%
growth (HCC-2998 colon): 68.1%
growth (KM12 colon): 34.6%

O=C(Nc1ccc(Br)cc1)Nc1cccc(Br)c1
growth (T-47D breast): -10.5% (active)
growth (MDA-MB-435 melanoma): 47.4%
growth (SW-620 colon): 29%
growth (MCF7 breast): 13.3%
growth (HCT-116 colon): 27.5%
growth (HCC-2998 colon): 27.6%
growth (KM12 colon): 13.2%

COc1cnc2c(c1)C(=O)c1c-2n(CCCNC(C)C)c(=O)c2cc(Cl)ccc12
growth (T-47D breast): -84.3% (active)
growth (MDA-MB-435 melanoma): -94.6% (active)
growth (SW-620 colon): -81.7% (active)
growth (MCF7 breast): -58.6% (active)
growth (HCT-116 colon): -92.4% (active)
growth (HCC-2998 colon): -52.1% (active)
growth (KM12 colon): -71.7% (active)

CCN(CC)C(=O)O/N=C(/C)c1ccccc1
growth (T-47D breast): 110%
growth (MDA-MB-435 melanoma): 104%
growth (SW-620 colon): 106%
growth (MCF7 breast): 97.1%
growth (HCT-116 colon): 104%
growth (HCC-2998 colon): 104%
growth (KM12 colon): 102%
